Hit rate of the full screen: of about 66,000 compounds, about 960 (1.5%) showed an effect of 50% or more. The sample as a whole holds a higher share of strong results than the screen did.
Test system: Trypanosoma brucei
Assay: Trypanosoma brucei 72 hour study
Assay type: functional, organism-based
Design: scale not given: in the data most compounds retested in dose-response had high values

Question: `COCc1ncn(Cc2nc(-c3ccc(OC)cc3F)oc2C)n1` was tested. Which “Percent Effect” value (30.3 µM, […]) did it give?
Answer: -22.44%

Question: `CCCOC1CCCN(Cc2nc(-c3ccc(F)cc3F)oc2C)C1` (stereo not drawn) was tested. Which “Percent Effect” value (30.3 µM, […]) did it give?
Answer: 19.33%

Question: How did the “Percent Effect” value (30.3 µM, […]) turn out when `COc1ccc(-c2nc(CN3CCCC(OC)C3)c(C)o2)c(F)c1` (stereo not drawn) was run?
Answer: 99.32%

Question: Which “Percent Effect” value (30 µM, 30.03 µM) does the source give for `Cc1nnc(CN2C[C@H]3CC[C@@H]2CN(C2Cc4ccccc4C2)C3)o1` here?
Answer: 19.71%

Question: For `COCC1N(C(=O)c2ccco2)[C@H]2CC[C@]1(O)CC2` (stereo partly drawn), which “Percent Effect” value (30.3 µM, […]) is on record?
Answer: -31.26%

Question: How did the “Percent Effect” value (30 µM, 30.03 µM) turn out when `O=C(NCC1CC1)[C@H]1C[C@@H]2CN(S(=O)(=O)Cc3ccccc3)C[C@H]1O2` was run?
Answer: -18.74%

Question: How did the “Percent Effect” value (30 µM, 30.03 µM) turn out when `O=C(NC1CCCCC1)NC1CCCc2c1cnn2CCO` (stereo not drawn) was run?
Answer: 61.21%

Question: Which “Percent Effect” value (30 µM, 30.03 µM) does the source give for `O=C(NCC(F)(F)F)NC1CCCc2c1cnn2CCO` (stereo not drawn) here?
Answer: 3.56%

Question: Which “Percent Effect” value (30 µM, 30.03 µM) does the source give for `O=C(NCC1CCCCC1)NC1CCCc2c1cnn2CCO` (stereo not drawn) here?
Answer: -28.76%

Question: With `COc1ccc(CN2CCc3ncnc(C4CC4)c3CC2)cc1.O=C(O)C(F)(F)F` as the compound, how does the “Percent Effect” value (30 µM, 30.03 µM) read?
Answer: -6.255%

Question: Which “Percent Effect” value (30.3 µM, […]) does the source give for `Cc1nc(C)n(CC2CCCCN2Cc2nc3ccccc3o2)n1` (stereo not drawn) here?
Answer: -29.61%

Question: What about the “Percent Effect” value (10 mM, 10 mM as filed; unlikely as a test dose) of the same compound?
Answer: -25.93%

Question: `Cc1cc(N2CCC(O)(CN(C)C)C2)c2cc3c(cc2n1)OCO3` (stereo not drawn) was tested. Which “Percent Effect” value (30 µM, 30.03 µM) did it give?
Answer: 101.2%

Question: With `Cc1cc(N2CCCC3(CN(C)C(=O)O3)C2)c2cc3c(cc2n1)OCO3` (stereo not drawn) as the compound, how does the “Percent Effect” value (30 µM, 30.03 µM) read?
Answer: -17.57%

Question: `Cc1cc(N2CCCC(O)(CN(C)C)C2)c2cc3c(cc2n1)OCO3` (stereo not drawn) was tested. Which “Percent Effect” value (30 µM, 30.03 µM) did it give?
Answer: 17.65%

Question: How did the “Percent Effect” value (30 µM, 30.03 µM) turn out when `CN(C)C[C@H]1OC[C@@H]2CCN(S(=O)(=O)c3ccc(F)cc3)C[C@@H]21.O=C(O)C(F)(F)F` was run?
Answer: -20.07%

Question: How did the “Percent Effect” value (30.3 µM, […]) turn out when `Cn1cncc1CN1CCC2(CC1)COCCN(S(C)(=O)=O)C2.O=C(O)C(F)(F)F` was run?
Answer: -5.891%

Question: For `C[C@@H](N)C(=O)N1CC2(CCNCC2)c2cc(Cl)ccc21.Cl.Cl`, which “Percent Effect” value (30.3 µM, […]) is on record?
Answer: 51.33%

Question: With `CCOC(=O)N1CC2(CCNCC2)c2cc(Cl)ccc21.Cl` as the compound, how does the “Percent Effect” value (30.3 µM, […]) read?
Answer: 80.77%

Question: With `CN(Cc1cccnc1)[C@@H]1CN(C(=O)NC2CC2)[C@@H]2CCCO[C@H]12.O=C(O)C(F)(F)F.O=C(O)C(F)(F)F` as the compound, how does the “Percent Effect” value (30.3 µM, […]) read?
Answer: -11.25%

Question: With `Cl.O=C(Nc1cccc(F)c1)C1=NOC2(CCNCC2)C1` as the compound, how does the “Percent Effect” value (30.3 µM, […]) read?
Answer: -7.13%

Question: For `Cc1ccc(-c2ccccc2CC2CNCCNC2=O)c(C)c1.Cl` (stereo not drawn), which “Percent Effect” value (30.3 µM, […]) is on record?
Answer: 25.6%

Question: Which “Percent Effect” value (30.3 µM, […]) does the source give for `CN(C)C[C@]12COC[C@H]1CN(Cc1ccc3c(c1)OCO3)C2.O=C(O)C(F)(F)F.O=C(O)C(F)(F)F` here?
Answer: 5.402%

Question: Which “Percent Effect” value (30 µM, 30.03 µM) does the source give for `Cc1cc(NC2CCc3ncnn3C2)n2ncnc2n1` (stereo not drawn) here?
Answer: -36.85%

Question: How did the “Percent Effect” value (30 µM, 30.03 µM) turn out when `CC(C)Cc1ncc2c(n1)CN(c1nccc(NC(C)C)n1)C2` was run?
Answer: 89.54%

Question: Which “Percent Effect” value (30.3 µM, […]) does the source give for `Cc1ccc2c(c1)C1(CCNCC1)CN2C(=O)C(C)C` here?
Answer: -10.81%

Question: `C1CC(N2C[C@@H]3COC[C@]3(COCC3CCOCC3)C2)C1.O=C(O)C(F)(F)F` was tested. Which “Percent Effect” value (30.3 µM, […]) did it give?
Answer: -71.78%

Question: Which “Percent Effect” value (30.3 µM, […]) does the source give for `CCOCc1cc(CN2CCn3c(CO)nnc3C2)ccc1OC.O=C(O)CC(O)(CC(=O)O)C(=O)O` here?
Answer: -50.73%

Question: For `COc1ccccc1NC(=O)NCCCn1nc2ccccn2c1=O`, which “Percent Effect” value (30.3 µM, […]) is on record?
Answer: -15.65%

Question: How did the “Percent Effect” value (30.3 µM, […]) turn out when `CCc1ccc(C2NCCc3cc4c(cc32)OCCO4)cc1` (stereo not drawn) was run?
Answer: 67.24%

Question: How did the “Percent Effect” value (30.3 µM, […]) turn out when `CCN1CCN2CCCN(S(=O)(=O)c3ccc(C)cc3C)C2C1=O` (stereo not drawn) was run?
Answer: 8.732%

Question: `Cl.Cl.O=C([C@H]1CCCN1)N1CC2(CCNCC2)c2cc(Cl)ccc21` was tested. Which “Percent Effect” value (30.3 µM, […]) did it give?
Answer: 11.24%

Question: With `CC(C)C[C@H](N)C(=O)N1CC2(CCNCC2)c2cc(Cl)ccc21.Cl.Cl` as the compound, how does the “Percent Effect” value (30.3 µM, […]) read?
Answer: 46.04%

Question: `Nc1ncc(-c2ccc(NC(=O)[C@@H]3CCCCN3)cc2)cn1` was tested. Which “Percent Effect” value (30.3 µM, […]) did it give?
Answer: 8.453%

Question: With `COCCN1C(=O)[C@H]2CC[C@@H]1CN(S(=O)(=O)c1ccc(C#N)cc1)C2` as the compound, how does the “Percent Effect” value (30.3 µM, […]) read?
Answer: -35.87%

Question: For `Cc1cnc(N2CCO[C@@H]3CC(COCc4cccnc4)C[C@H]32)nc1.O=C(O)C(F)(F)F.O=C(O)C(F)(F)F` (stereo partly drawn), which “Percent Effect” value (30.3 µM, […]) is on record?
Answer: -14.97%

Question: `CCOc1ccc(Cl)cc1C1CCCCN1.Cl` (stereo not drawn) was tested. Which “Percent Effect” value (30 µM, 30.03 µM) did it give?
Answer: -10.24%

Question: `Cc1ccc(CNCc2cccc3cn[nH]c23)c(OC2CCOC2)c1` (stereo not drawn) was tested. Which “Percent Effect” value (30 µM, 30.03 µM) did it give?
Answer: -32.61%

Question: How did the “Percent Effect” value (30.3 µM, […]) turn out when `CC(=O)N1CCC(c2c(CN(C)C)cnc3cc(C)nn23)CC1` was run?
Answer: -17.17%

Question: `O=C1NCC(c2ccc(Cl)cc2)Cc2[nH]c(CCN3CCOCC3)nc21` (stereo not drawn) was tested. Which “Percent Effect” value (30.3 µM, […]) did it give?
Answer: -6.17%

Question: How did the “Percent Effect” value (30 µM, 30.03 µM) turn out when `CCS(=O)(=O)N1Cc2ccccc2CC1C(=O)OCc1cc(C)no1` (stereo not drawn) was run?
Answer: -34.32%

Question: Which “Percent Effect” value (30.3 µM, […]) does the source give for `CN1CCN(C(=O)C2CCN(c3cccnn3)CC2)CC1` here?
Answer: -20.3%

Question: With `COCC(O)CN(C)c1cc(C(F)(F)F)nc(-c2cccnc2)n1` (stereo not drawn) as the compound, how does the “Percent Effect” value (30 µM, 30.03 µM) read?
Answer: 57.96%

Question: With `O=C(O)C(F)(F)F.c1cnc(N2CCC3(CC2)CN(CC2CC2)c2ccccc23)nc1` as the compound, how does the “Percent Effect” value (30.3 µM, […]) read?
Answer: 99.63%

Question: Which “Percent Effect” value (30 µM, 30.03 µM) does the source give for `CN1CCC2(CC1)CN(C(=O)c1cnccn1)Cc1ccccc12.O=C(O)C(F)(F)F` here?
Answer: -7.96%

Question: For `CC(=O)N(Cc1ncc(C)o1)C1CCN(Cc2ccc(F)c(F)c2)C1` (stereo not drawn), which “Percent Effect” value (30 µM, 30.03 µM) is on record?
Answer: -4.591%

Question: Which “Percent Effect” value (30.3 µM, […]) does the source give for `Cc1nc(CCNC(=O)C(N)c2c(C)n[nH]c2C)sc1C` (stereo not drawn) here?
Answer: -1.575%

Question: How did the “Percent Effect” value (30.3 µM, […]) turn out when `Br.Cc1c(NC(=O)CN2CCN(C3CCCC3)C(=O)C2)cnn1C` was run?
Answer: -20.91%
